Assay outcomes from PubChem BioAssay.
Pf apPOL block: Pf-apPOL inhibitors, biochemical, fluorescence. Recombinant Pf-apPOL, molecular beacon fluorescence, 1.5 h. inhibition, % at 10 µM. 210,000 compounds, 0.25% hits. AID 1794808, 2022
mHTT CaM bind: mutant huntingtin-calmodulin interaction inhibitors – biochemical, AlphaScreen, primary screen; AlphaScreen His-mHTT/GST-CaM binding, luminescence; inhibition, % at 15 µM; 190,000 compounds, 3.6% hits; AID 1671202, 2021
Numbers stand for hits. The full list was thinned out, with hits kept by preference. Rule as the data show it: active = inhibition above about 50%; inactive = the rest.

`CSc1ccc(CNC(=O)C2CCN(c3nnc(-c4ccccc4)o3)CC2)cc1` gave Pf apPOL block inactive and mHTT CaM bind inactive.
Screening O=C(NCCc1c[nH]c2ccc(OCc3ccccc3)cc12)c1ccc(Cl)cc1 returned Pf apPOL block inactive and mHTT CaM bind 73.0.
COc1ccc(-c2cc(C(=O)O)c3cc(C)ccc3n2)cc1 was read as Pf apPOL block inactive and mHTT CaM bind inactive.
CC[C@H]1C(c2ccccc2)=NN(c2ccccc2)[C@@H]1CO was read as Pf apPOL block inactive and mHTT CaM bind inactive.
Screening N#CC1=C(N)Oc2cc(O)c(C=Nc3ccc(Br)cc3)cc2C1c1ccco1 (centres undefined) returned Pf apPOL block inactive and mHTT CaM bind 100.
Screening Cc1c(NC(=O)c2cc(-c3ccccc3Cl)nc3ccccc23)c(=O)n(-c2ccccc2)n1C returned Pf apPOL block inactive and mHTT CaM bind inactive.
COc1ccc(NC(=O)N2CCc3cn(CC(C)C)c4cccc(c34)C2)cc1 was read as Pf apPOL block inactive and mHTT CaM bind inactive.
`C=C(C)CNC(=O)c1cc(-c2ccc3c(c2)OCO3)on1` gave Pf apPOL block inactive and mHTT CaM bind inactive.
COc1cccc(C2=NOC(C(=O)NC3CCCCC3)C2)c1OC (centres undefined) was read as Pf apPOL block inactive and mHTT CaM bind inactive.
CC(=O)Nc1c2c(nn1-c1cccc(C)c1C)CSC2 was read as Pf apPOL block inactive and mHTT CaM bind inactive.
For COc1cc(O)c(C(CCN2CCCC(C)C2)c2ccc3c(c2)OCO3)c(OC)c1 (centres undefined) the results were Pf apPOL block inactive and mHTT CaM bind inactive.
Screening CCc1ccc(NC(=O)CSc2nc3c(c(=O)n2-c2ccc(Cl)cc2)SCC3)cc1 returned Pf apPOL block 99 and mHTT CaM bind inactive.
`CCC(=O)Nc1cccc(-c2noc(C3CCCN(C(=O)c4cccc(OC)c4)C3)n2)c1` (centres undefined) gave Pf apPOL block inactive and mHTT CaM bind inactive.
Screening COc1cccc(C2C3=C(Nc4c2c(=O)n(C)c(=O)n4C)c2ccccc2C3=O)c1 (centres undefined) returned Pf apPOL block inactive and mHTT CaM bind inactive.
Screening Cc1cc(O)c2c(=O)c(-c3csc(C)n3)coc2c1 returned Pf apPOL block inactive and mHTT CaM bind inactive.
Screening COc1ccc(C2=N/C(=C\c3cccc(F)c3)C(=O)O2)cc1OC returned Pf apPOL block inactive and mHTT CaM bind inactive.
For O=C(NCCc1ccc(Cl)cc1)c1cc(-c2cccnc2)nc2ccccc12 the results were Pf apPOL block inactive and mHTT CaM bind 58.0.
`Nc1ccc2nc(-c3ccc(-c4nc5ccc(N)cc5[nH]4)cc3)[nH]c2c1` gave Pf apPOL block 68 and mHTT CaM bind inactive.
`O[C@H]1CN(CC2CCCCC2)[C@@H](c2ccccc2)C[C@@H]1n1cc(C2CC2)nn1` gave Pf apPOL block inactive and mHTT CaM bind 69.8.
Screening c1ccc(-n2cnnc2C2CCCN(Cc3ccccn3)C2)cc1 (centres undefined) returned Pf apPOL block inactive and mHTT CaM bind 87.
Screening O=S(=O)(Nc1cccc2cccnc12)c1ccccc1 returned Pf apPOL block inactive and mHTT CaM bind 73.9.
For Nc1cc(C2CCN(C(=O)c3ccc(Cl)s3)CC2)no1 the results were Pf apPOL block inactive and mHTT CaM bind inactive.
O=C(c1ccc(Cl)s1)N1CCCN(C2CCN(CC3CC3)C2=O)CC1 (centres undefined) was read as Pf apPOL block inactive and mHTT CaM bind inactive.
`COc1ccc(NC(=O)N2CCC3(CC2)NC(=O)c2ccccc2N3C)c(C)c1` gave Pf apPOL block inactive and mHTT CaM bind inactive.
Screening Cn1c(=O)n(Cc2ccc(Cl)c(Cl)c2)c2ccccc21 returned Pf apPOL block inactive and mHTT CaM bind 78.
Screening Cn1nc(C(=O)NCc2ccc(F)cc2)c2c1CCN(C(=O)c1ccco1)C2 returned Pf apPOL block inactive and mHTT CaM bind inactive.
`CC1CCCCC1N1C(=O)c2ccccc2C1C(=O)NC1CCCCC1` (centres undefined) gave Pf apPOL block inactive and mHTT CaM bind 52.0.
For CCc1ccc(N2CCN(C(=O)NC(C)(C)C)C(C)C2=O)cc1 (centres undefined) the results were Pf apPOL block inactive and mHTT CaM bind inactive.
Screening O=C(/C=C1\Sc2ccccc2N(Cc2ccc(F)cc2)C1=O)NCCc1ccccc1 returned Pf apPOL block inactive and mHTT CaM bind inactive.
O=C(CNCCO)Nc1sc2c(c1C(=O)Nc1ccc(Br)cc1)CCC2 was read as Pf apPOL block inactive and mHTT CaM bind 66.4.
COc1ccccc1[C@H]1C(c2ccc(F)cc2)=NN(c2ccccc2)[C@@H]1CO was read as Pf apPOL block inactive and mHTT CaM bind 67.
O=c1[nH]c2ccc(Br)cc2c(-c2ccccc2)c1[N+](=O)[O-] was read as Pf apPOL block inactive and mHTT CaM bind inactive.
For COc1c(C(=O)N2CCN(c3ccccc3)CC2)sc2cccc(F)c12 the results were Pf apPOL block inactive and mHTT CaM bind 64.2.
For CCCN1C(=O)Cc2cc(C(=O)N3CCOCC3)ccc21 the results were Pf apPOL block inactive and mHTT CaM bind inactive.
For COc1cc(C)c(C)cc1S(=O)(=O)NCCc1csc(-c2ccc(F)cc2)n1 the results were Pf apPOL block inactive and mHTT CaM bind 53.
Screening CCOc1ccc(CN2CCc3nc(N4CCCC4)ncc3C2)cc1 returned Pf apPOL block inactive and mHTT CaM bind inactive.
`CC1(C(=O)NCc2ccc(F)cc2)CCCN(S(=O)(=O)c2ccc3c(c2)CCCC3)C1` (centres undefined) gave Pf apPOL block inactive and mHTT CaM bind 64.9.
Cc1cccc(-c2noc(C3CCN(CC(=O)NCc4ccco4)CC3)n2)c1 was read as Pf apPOL block inactive and mHTT CaM bind inactive.
For CC(C)n1cc2cc(C(=O)NCc3ccc(N4CCOCC4)cc3)sc2c1 the results were Pf apPOL block inactive and mHTT CaM bind inactive.
COc1ccc(C(CC(=O)N2CCN(c3ccccc3)CC2)c2c(OC)cc(OC)c3ccc(=O)oc23)cc1 (centres undefined) was read as Pf apPOL block inactive and mHTT CaM bind 56.
Screening O=C1C(=O)N(Cc2cccnc2)C(c2ccc(O)cc2)C1=C(O)c1ccc(F)cc1 (centres undefined) returned Pf apPOL block inactive and mHTT CaM bind inactive.
CC(C)C(=O)N1CCc2c(c(C(=O)NCc3ccc4c(c3)OCO4)nn2C)C1 was read as Pf apPOL block inactive and mHTT CaM bind inactive.
Screening C[C@@H](c1ccccc1)N1C[C@@H](COCc2ccccc2)Oc2cc(N3CC[C@@H](N(C)C)C3)ccc2S1(=O)=O returned Pf apPOL block inactive and mHTT CaM bind 100.2.
`Cc1cccc2oc(-c3cc(N=Cc4cc([N+](=O)[O-])ccc4O)ccc3O)nc12` gave Pf apPOL block inactive and mHTT CaM bind inactive.
Cc1ccccc1Cc1c(C)nc2c(C(=O)NC(C)C)cnn2c1C was read as Pf apPOL block inactive and mHTT CaM bind 71.0.
`Cc1cc(C(=O)N2CC3CN(S(=O)(=O)c4cccc(F)c4)CC(C2)O3)c(C)o1` gave Pf apPOL block inactive and mHTT CaM bind inactive.
Screening O=C(CSc1nnc(-c2ccco2)c(-c2ccco2)n1)Nc1ccccc1[N+](=O)[O-] returned Pf apPOL block inactive and mHTT CaM bind 74.
C[C@H]1[C@@H](c2ccccc2)Oc2c(Cl)cccc2S(=O)(=O)N1Cc1cccc(F)c1 was read as Pf apPOL block inactive and mHTT CaM bind inactive.
For COc1ccc(CN2CC[C@H]3C=CC[C@@H](C(=O)O)[C@H]3C2=O)cc1OC the results were Pf apPOL block inactive and mHTT CaM bind inactive.
For O=C(Nc1ccc(N2CCOCC2)cc1)c1cc(Br)ccc1Cl the results were Pf apPOL block inactive and mHTT CaM bind inactive.
O=C(c1nc2ccccc2s1)N1CCC(Cn2cccn2)CC1 was read as Pf apPOL block inactive and mHTT CaM bind inactive.
